Screens deposited in PubChem by National Center for Advancing Translational Sciences (NCATS).
HCV inhibitor – blocks hepatitis C virus. Potency, µM (titrated, usually from 41.8 µM), for inactives: at the top dose activity change, negative = inhibition, actives largely listed as inhibitors. hit rate 3.4% among 340,000. Huh7.5.1 HCVcc-Cre infection, luciferase reporter, 44 h; also: potency is read from the fitted curve at half-maximal effect
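Luciferase read-out (15 sec integration) after a 15 min room-temperature substrate step quantifies HCVcc-Cre infection. Cells, 1,000 per well, had compound added 4 h post-plating, then virus at ~0.5 moi, and were cultured 44 h.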
HCMV inh – inhibitors of human cytomegalovirus | HFF cells, HCMV-luciferase reporter, 72 h; hits give low values | activity change, negative = inhibition, % at 57.5 µM | hit rate 4.5% among 410,000; in the data active = activity change below about -60%; inconclusive = no clear call, values can overlap the other calls; inactive = above about -39%
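Steps: HFFs plated, 16 h 37C; compounds added; HCMV-luciferase added to MOI 1 PFU/cell; 72 h 37C; OneGlo reagent, 5 min room temperature; luminescence read, normalized to controls.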
Pf growth 96h – P. falciparum growth inhibition at 96 hours. P. falciparum luciferase reporter growth, 96 h. Potency, µM (titrated, usually from 28.7 µM), for the others: at the top dose activity change, negative = inhibition, actives largely listed as inhibitors. hit rate 6.9% among 320,000. AID 504834; also: potency is read from the fitted curve at half-maximal effect
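Luminescence readout: decreased luciferase signal marks inhibited growth of reporter-expressing P. falciparum in infected red cells (2% hematocrit, 0.05% parasitemia final), exposed to compound two generations (96 h, 37 C, 5% CO2).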
LASV entry inh – Lassa virus entry inhibition | Potency, µM (titrated, usually from 37.9 µM), inactives show at the highest dose activity change, negative = inhibition, usual class: inhibitors | AID 540256 | hit rate 1.2% among 300,000 | Lassa virus pseudotype entry inhibition, cell reporter; calls by dose curve; tested in HEK293 cells; also: potency is read from the fitted curve at half-maximal effect; nearly all actives have a fitted effect of over 50% in size
Pf growth 48h – P. falciparum growth inhibition at 48 hours (one generation). P. falciparum luciferase growth in erythrocytes, 48 h. Potency, µM (series often up to 28.7 µM), without a hit: at the top dose activity change, negative = inhibition, most hits filed as inhibitors. hit rate 5.9% among 310,000; also: potency is read from the fitted curve at half-maximal effect
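Erythrocytes infected with P. falciparum carrying an integrated firefly luciferase reporter (2% hematocrit, 0.1% parasitemia final) were exposed to compounds in RPMI 1640 with 0.5% Albumax at 37 C, 5% CO2. Growth inhibition was scored as reduced luminescence.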
Marburg entry inh – Marburg virus entry inhibition | Marburg virus pseudotyped entry inhibition, cell reporter | AID 540276 | hit rate 1.8% among 300,000 | Potency, µM (series often up to 37.8 µM), inactives show at the top dose activity change, negative = inhibition, most hits filed as inhibitors; calls by dose curve; tested in HEK293 cells; also: potency is read from the fitted curve at half-maximal effect
* hit, by the source's call; ? = inconclusive; · = no result given; ! = not active in a repeat; [ ] = dose if it differs, or a comment. Compounds with a hit are over-represented: about 14% of the library has one in this group of screens. Unless noted, calls follow the shape of the dose curve; as a rule, active = well fitted inhibition curve with a large enough effect; inconclusive = small, poorly fitted or top-dose-only effect, or another doubt; inactive = no such curve, though single readings can be large or run the other way. % is scaled to controls: 0 for no effect and ±100 for the full control effect.

SMILES	HCV inhibitor	HCMV inh	Pf growth 96h	LASV entry inh	Pf growth 48h	Marburg entry inh
CCCc1c(OCCCCc2nn[nH]n2)ccc(C(C)=O)c1O	1.7%[8.37 µM]	-12.4	10.7µM*!	-0.2%	?	15.6%
Nc1cc(=O)[nH]c(SCc2ccc(Cl)cc2Cl)n1	3.16µM*	-60.3*	38.6%	·	·	·
CCC(=O)Nc1nnc(CSCc2ccc(F)cc2)s1	?	51.8	0.928µM*	12.3%	·	3.6%
N#Cc1c(NC(=O)c2ccccc2Cl)n(Cc2ccccc2)c2nc3ccccc3nc12	?	-70.3*	?	?	?	-45.6%
CN(C(=O)CSc1nc(-c2ccccc2)cn1N)C(c1ccccc1)c1ccccc1	1.6%	-13.2	·	-14.8%	11.7µM*	?
CCCCCOc1ccccc1CN1C(=O)C(=O)c2cc(C)ccc21	·	-93.4*	·	-18.9%[46.1 µM]	·	-26.0%[46.1 µM]
O=C(Cn1c(=O)n(CC2CCCO2)c(=O)c2ccccc21)Nc1ccc(F)cc1F (stereo not drawn)	·	-1.7	·	3.2%[46.1 µM]	·	-0.1%[46.1 µM]
CC(CC(=O)NCc1ccc(Cl)cc1)c1ccccc1 (stereo not drawn)	10.0%	32.0	?	·	14.0%	·
Nc1ncnc2c1ncn2[C@@H]1O[C@H](CNC(=O)[C@@H](N)C2CCCCC2)[C@@H](O)[C@H]1O	14.6%	-10.4	·	·	·	·
Cc1ccc(Cl)cc1Nc1nc(N2CCOCC2)nc(N2CCOCC2)n1	-25.5%	?	-9.8%	?	-6.3%	?
Cc1cc(Br)c(NC(=O)c2c(-c3c(Cl)cccc3Cl)noc2C)c(Br)c1	-19.2%	?	5.86µM*	·	10.4µM*	·
Cc1c2ccncc2cc2c1[nH]c1ccccc12	6.31µM*	?	·	-28.8%[46.1 µM]	·	?
COc1cc(C(=O)NCCCN2CCCC2=O)ccc1OCc1ccc(Cl)cc1Cl	?	-27.1	?	-15.2%	10.4µM*	-8.0%
O=C(CNC(=O)c1cccc(Br)c1)N/N=C/c1cn[nH]c1-c1ccccc1	2.1%	-29.9	?	?	10.2%	?
COc1cc2ccnc(Cc3cccc(OC)c3OC)c2cc1OC	?	-71.5*	45.6%	·	-11.8%	20.4%[46.1 µM]
O=C(Cn1nnc(-c2ccccc2NC(=O)C2CC2)n1)NC1CCCCC1	?	21.5	·	1.6%	-16.2%	3.2%
Cc1ccc(S(=O)(=O)N2CCN(C(=O)c3n[nH]c4ccccc34)CC2)cc1	0.1%	?	11.7µM*	·	2.62µM*	·
O=C(Nc1ccccc1-c1ccccc1)c1ccccc1	4.3%	-9.3	?	·	2.5%	·
CN(CC(=O)NC1CCCCCC1)S(=O)(=O)c1ccc(Br)cc1	·	33.2	4.7%	0.2%	0.7%	-0.5%
CCc1ccc(NC(=O)N(CCOC)C2CCN(C(C)=O)CC2)cc1	3.3%	-11.1	·	14.1%	-6.3%	13.8%
CCCNC(=O)N1[C@H]2CC[C@@H]1C(C(=O)OC)=C(c1ccc(F)cc1OCc1ccccc1)C2	16.6%	·	?	·	?	·
CCCCCCCCCCCCNC[C@@H]1CSCCS(=O)(=O)N1	·	12.2	·	·	·	·
c1ccc2c(CNC3CCCCCC3)c[nH]c2c1	8.3%	10.5	10.4µM*	-2.0%	·	13µM*
O=C(O)Cn1ncc2ccccc2c1=O	-3.8%	-6.4	27.4%	-0.8%	34.9%	-23.4%[46.1 µM]
COc1ccc(-n2c(SCC(=O)Nc3ccccc3)nc(O)cc2=O)cc1	21.0%	?	-8.7%	·	-13.6%	·
SMILES	HCV inhibitor	HCMV inh	Pf growth 96h	LASV entry inh	Pf growth 48h	Marburg entry inh
CNS(=O)(=O)c1cn(CC(=O)N2CCN(c3ccc(C(C)=O)cc3)CC2)cc1S(=O)(=O)NC	·	0.0	·	7.6%[46.1 µM]	·	·
COc1ccc([C@H]2C[C@@H](n3cc(C4CC4)nn3)[C@H](O)CN2CC2CCCCC2)cc1	·	10.8	·	·	·	·
O=C(COC(=O)C1CC2CCCC(C1)C2=O)Nc1ccc(Cl)cn1 (stereo not drawn)	10.3%	2.0	-11.2%	·	0.1%	·
CCOCCCNC(=O)CSc1nc2nc(C)c(Cc3ccccc3)c(C)n2n1	1.7%	-24.3	4.65µM*	-7.6%[46.1 µM]	1.3%	5.8%[46.1 µM]
c1ccc(C2(CN3CCNC[C@@H]3CC3CCCCC3)CC2)cc1	22.4µM*	-11.2	·	·	·	·
O=C(Nc1ccncc1)c1cc(S(=O)(=O)N2CCCC2)ccc1Cl	?	21.2	·	·	·	·
COc1ccc(-n2c(=S)[nH]c3cc(C(=O)NCCCN4CCCC4=O)ccc3c2=O)cc1OC	15.5%	-99.1*	-25.6%	-12.0%	·	-12.5%[46.1 µM]
CC1(C)CC(NC(=O)c2ccc(-c3ccc([N+](=O)[O-])cc3)o2)CC(C)(C)N1	-6.0%	-26.0	?	?	10.4µM*	-22.5%[46.1 µM]
Cc1ccccc1NC(=O)CCS(=O)(=O)c1ccc(Br)cc1	6.2%	-24.2	-11.4%	·	10.3%	·
Cc1cccn2cc(COc3ccc(-c4ccccc4)cc3)nc12	?	-90.4*	104.1%	?	249.3%	?
N/C(=N\OC(=O)c1ccc(Cl)cc1Cl)c1ccncc1	7.8%	50.2	148.0%	·	3.6%	·
CC(=O)N1N=C(c2ccccc2)CC1c1ccc(F)cc1 (stereo not drawn)	-4.6%	12.6	1.8%	·	-2.4%	·
Clc1ccc2c(c1)nc1n2CCCC1	25.1µM*	-8.4	0.0%	·	12.0%	·
Cc1nnnn1/C(=C\c1ccccc1)C(=O)OCC(=O)NC1CCCCC1	33.6%	7.6	?	?	?	11.2µM*
O=C(CN1C(=O)NC2(CCc3ccccc32)C1=O)NCCc1ccccc1 (stereo not drawn)	10.0%	-10.1	-8.9%	4.1%	-3.9%	?
CN1CCC2(CC1)Nc1nc(SCc3ccc(Cl)cc3)nn1C1=C2CN(C)CC1	14.1µM*	-27.4	-10.2%	14.1µM*	3.29µM*	?
CC(NCc1ccc(Cl)cc1Cl)C(O)c1ccccc1 (stereo not drawn)	3.2%	50.6	1.47µM*	2.2%	1.04µM*	-19.2%
COc1cc2c(cc1O)C[C@H]1c3c(cc(O)c(OC)c3-2)CCN1C	?	60.0	?	·	?	·
O=C(COC(=O)c1ccc(O)cc1O)N=c1sccn1Cc1ccccc1Cl	7.94µM*	-28.1	?	?	?	?
Cc1ccc(Cc2c(C)nc3nc(SCC(=O)NCCCN4CCCCCC4)nn3c2C)cc1	?	?	10.4µM*	7.1%[46.1 µM]	?	?
O=C(Nc1cccc(O)c1)c1noc2c1CCCCC2	-18.0%	-60.6*	·	?	26.2%	?
CCC(Sc1nc2c(c(=O)n1CC)SC(C)C2)C(=O)OC (stereo not drawn)	10.6%	16.3	0.37µM*	·	?	·
COCCn1c(SCC(=O)Nc2cc(C)on2)nc2ccccc2c1=O	19.4%	-9.5	?	·	?	·
